Measured values taken from PubChem BioAssay.
Several values for one entry are separate records, joined by “and”; a condition that tells them apart may be missing. Identical values can stand only once. Activity calls are given as the source filed them.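 The calls were made as follows, unless noted: active = compounds whose cell count with miR-34 switched on is under 0.7 times the count with it off; inactive = the rest.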

What was measured:
[1] = system: Aerobactin synthetase IucA (Klebsiella pneumoniae); experiment: inhibition of K. pneumoniae IucA enzyme – biochemical, Tocris library, absorbance (AID 1345561; call rule not given here;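 also: 100% = enzyme without compound and 0% = no enzyme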); settings: purified IucA enzyme assay, absorbance (OD) read-out; stronger effect = lower value;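 tested at 8 µM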
[2] = viability loss with induced miR-34 in A549 – imaging, A549 dox-inducible miR-34, nuclei and caspase counts, primary screen (AID 1347080); settings: A549 miR-34 inducible, Hoechst nuclei count, 48 h
[3] = galactose survival enhancers in mitochondrial complex I cybrids – cell-based, galactose medium, ATP luminescence, primary screen (AID 1645843;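 active = z-score of at least 1.8 in each of two replicates, scored against plate mean and spread of sample wells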;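 also: positive z means more ATP and so rescue of galactose-driven cybrid death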); settings: complex I mutant cybrid cells, 72 h, stronger effect = higher value
[4] = stronger effect = lower value, cell number ratio, induced over uninduced
[5] = measured here: relative caspase fold change +Dox/-Dox
[6] = measured here: total cells with miR-34 induction, stronger effect = lower value
[7] = measured here: total cells without miR-34 induction

| Structure (SMILES) | remaining activity [1] | fold change [2, 4] | fold change [2, 5] | cell count [2, 6] | cell count [2, 7] | z-score [3] |
| --- | --- | --- | --- | --- | --- | --- |
| CN(CCc1ccc(Cl)c(Cl)c1)CCN1CCCC1 | 108% (inactive) | 1.01 (inactive) | 0.63 | 8830 | 8750 | -1.06 (inactive) |
| CC(C)c1ccc2c(c1)CC[C@H]1[C@](C)(CN)CCC[C@]21C | 101% (inactive) | 0.931 (inactive) and 0.9 (inactive) | 0.286 and 1.62 | 5370 and 346 | 5760 and 384 | -0.56 (inactive) |
| O=C(O)Cc1cc2ccccc2nc1C(=O)O | 129% (inactive) | 0.938 (inactive) | 1.06 | 8250 | 8790 | 0.145 (inactive) |
| CCCCc1nc2ccn(CC(=O)N(C)C)c(=O)c2n1Cc1ccc(-c2ccccc2-c2nn[nH]n2)cc1 | 111% (inactive) | 1.01 (inactive) | 0.927 | 8240 | 8192 | -0.18 (inactive) |
| O=[N+]([O-])c1cc(Cl)ccc1S(=O)(=O)N1CCN(Cc2ccccc2)CC1 | 110% (inactive) | 0.93 (inactive) | 1.18 | 8490 | 9130 | -0.68 (inactive) |
| O=C(Nc1ccccc1)C12CC1/C(=N\O)c1ccccc1O2 (centres undefined) | 107% (inactive) | 0.911 (inactive) | 0.471 | 7010 | 7700 | 0.135 (inactive) |
| Cc1c(C2CCN(CCc3ccccc3)CC2)noc1-c1ccc(Cl)cc1 | 92.3% (inactive) | 0.891 (inactive) | 0.892 | 6770 | 7590 | -0.21 (inactive) |
| CCC(=O)OCN1C(=O)C=CC1=O | 92.2% (inactive) | 0.956 (inactive) | 1.17 | 9240 | 9660 | -0.205 (inactive) |
| COC(=O)c1ccccc1NC(=O)c1ccc(F)cc1 | 99.3% (inactive) | 0.965 (inactive) | 0.872 | 7260 | 7520 | 0.635 (inactive) |
| C/C(O)=C1/C(=O)[C@@H]2[C@H]3c4c[nH]c5cccc(c45)C[C@H]3C(C)(C)N2C1=O | 119% (inactive) | 0.988 (inactive) | 1.54 | 6050 | 6130 | -0.525 (inactive) |
| C1CCC2(CC1)CCNCC2 | 105% (inactive) | 0.955 (inactive) | 1.56 | 9280 | 9730 | 0.34 (inactive) |
| N[C@@H](CC(=O)Nc1ccc(Oc2cc(F)c(F)cc2Br)cc1)C(=O)O | 98.2% (inactive) | 0.952 (inactive) | 1.1 | 7870 | 8270 | 0.265 (inactive) |
| CC(=O)N(OCc1ccccc1)[C@@H]1c2cc(C#N)ccc2OC(C)(C)[C@H]1O | 105% (inactive) | 0.887 (inactive) | 0.973 | 8320 | 9380 | 0.705 (inactive) |
| N#C/C(=C\c1ccc(O)c(O)c1)C(=O)NCCCCc1ccccc1 | 95.7% (inactive) | 0.982 (inactive) | 1.09 | 7480 | 7610 | -0.725 (inactive) |
| CN(CCc1ccc(Cl)c(Cl)c1)CC(O)COc1ccc(NS(C)(=O)=O)cc1 (centres undefined) | 107% (inactive) | 0.951 (inactive) and 0.956 (inactive) | 1.56 and 0.961 | 4180 and 6530 | 4390 and 6830 | 0.67 (inactive) |
| NC(=O)CCCCn1ccc(NC(N)=NCC(F)(F)F)n1 | 98.2% (inactive) | 0.945 (inactive) | 0.965 | 8750 | 9250 | 1.19 (inactive) |
| Cc1ccc2c(=O)c3ccccc3n(CCCN)c2c1C | 96.6% (inactive) | 1.17 (inactive) | 1.36 | 2370 | 2020 | -0.58 (inactive) |
| CC(C)Oc1ccc2c(=O)c3cc(C(=O)O)ccc3oc2c1 | 93.9% (inactive) | 1.01 (inactive) | 1.37 and 0.638 | 5920 and 8510 | 5860 and 8390 | 0.015 (inactive) |
| Cc1nc2c(c(=O)[nH]1)CSCC2 | 100% (inactive) | 0.983 (inactive) | 1.6 | 9080 | 9230 | -0.035 (inactive) |
| NC(=NC1C2CC3CC(C2)CC1C3)Nc1ccc(I)cc1 (centres undefined) | 126% (inactive) | 1.12 (inactive) | 0.649 | 2830 | 2540 | -0.39 (inactive) |

| Structure (SMILES) | remaining activity [1] | fold change [2, 4] | fold change [2, 5] | cell count [2, 6] | cell count [2, 7] | z-score [3] |
| --- | --- | --- | --- | --- | --- | --- |
| Oc1ccc(-c2c(-c3ccccc3)nn3c(C(F)(F)F)cc(C(F)(F)F)nc23)cc1 | 95% (inactive) | 0.915 (inactive) | 2.74 | 8170 | 8930 | 0.225 (inactive) |
| Cc1noc(NS(=O)(=O)c2cccc3c(N(C)C)cccc23)c1C | 116% (inactive) | 0.967 (inactive) | 0.84 | 8350 | 8630 | -0.135 (inactive) |
| CC1Nc2ccc(Cl)cc2S(=O)(=O)N1 (centres undefined) | 102% (inactive) | 0.919 (inactive) | 0.718 | 8550 | 9300 | 0.035 (inactive) |
| COc1ccccc1N1CCN(CCCCN2C(=O)CCC2=O)CC1 | 103% (inactive) | 0.855 (inactive) | 0.698 | 8300 | 9700 | -0.25 (inactive) |
| C[C@H](NC[C@H](O)CP(=O)(O)Cc1ccccc1)c1ccc(Cl)c(Cl)c1 | 111% (inactive) | 0.949 (inactive) | 1.04 | 8740 | 9210 | 0.06 (inactive) |
| CCCCCN=c1ccn(Cc2ccccc2)c2ccccc12 | 114% (inactive) | 1.09 (inactive) | 0.778 | 1550 | 1420 | -0.705 (inactive) |
| N[C@H](C(=O)O)c1ccc(C(=O)O)c(O)c1 | 95.5% (inactive) | 0.931 (inactive) | 0.823 | 8860 | 9520 | -0.145 (inactive) |
| O=S(=O)(c1cccc2cnccc12)N1CCNCC1 | 125% (inactive) | 1.05 (inactive) | 0.794 | 9210 | 8760 | -0.56 (inactive) |
| COC(=O)[C@H](Cc1ccc([N+](=O)[O-])cc1)NC(=O)c1cccc2ccccc12 | 101% (inactive) | 0.968 (inactive) | 0.966 | 9700 | 10000 | -0.13 (inactive) |
| Nc1nc2c(ccc3ccccc32)s1 | 121% (inactive) | 0.908 (inactive) | 1.66 | 8670 | 9550 | 0.415 (inactive) |
| Cc1cc(/C(=C\Nc2ccc(Cl)cc2)C(=O)Nc2ccc(Cl)cc2)on1 | 122% (inactive) | 0.913 (inactive) | 0.914 | 7920 | 8680 | 0.03 (inactive) |
| Cc1c(C(=O)NN2CCOCC2)nn(-c2ccc(Cl)cc2Cl)c1-c1ccc(I)cc1 | 115% (inactive) | 0.846 (inactive) | 0.864 | 8280 | 9790 | -0.285 (inactive) |
| CC[C@@H](C)[C@H]1O[C@]2(CC[C@@H]1C)C[C@@H]1C[C@@H](C/C=C(\C)[C@@H](O[C@H]3C[C@H](OC)[C@@H](O[C@H]4C[C@H](OC)[C@@H](O)[C@H](C)O4)[C@H](C)O3)[C@@H](C)/C=C/C=C3\CO[C@@H]4[C@H](O)C(C)=CC(C(=O)O1)[C@]34O)O2 (some centres undefined) (tested in a mixture with another compound) | 124% (inactive) | 0.987 (inactive) | 1.53 | 507 | 514 | -1.04 (inactive) |
| Cc1c(NC(=O)N2CCOCC2)ccc2c1c1ccccc1n2C(C)C | 122% (inactive) | 0.891 (inactive) | 1.37 | 8260 | 9270 | 1.14 (inactive) |
| CC(C)NCCN(C(C)C)S(=O)(=O)c1ccc(Cl)cc1Cl | 113% (inactive) | 0.946 (inactive) | 1.35 | 9040 | 9560 | -0.215 (inactive) |
| Nc1ncnc2c1nc(Br)n2[C@@H]1O[C@@H]2COP(=O)(O)O[C@H]2[C@H]1O | 114% (inactive) | 0.96 (inactive) | 0.834 | 8030 | 8360 | -0.015 (inactive) |
| Ic1cc(-c2ccccc2)ncn1 | 120% (inactive) | 0.965 (inactive) | 1.73 | 8200 | 8500 | 0.11 (inactive) |
| C[C@@H](CN1CCC(n2c(=O)[nH]c3cc(Cl)ccc32)CC1)NC(=O)c1ccc2ccccc2c1 | 106% (inactive) | 1.11 (inactive) | 0.89 | 3940 | 3560 | -1.04 (inactive) |
| OC(c1ccccc1)C1CCN(CCc2ccccc2)CC1 (centres undefined) | 96.8% (inactive) | 0.917 (inactive) | 0.92 | 8660 | 9440 | -0.035 (inactive) |
